Bioassay records from PubChem BioAssay.
a7 integrin act: integrin-mediated muscular dystrophy alleviation activation; alpha7betagal myoblasts, beta-gal FDG fluorescence, 48 h; Potency, µM (highest dose often 38.3 µM), actives largely listed as activators; 350,000 tested, 0.064% active; further: nearly all actives have a fitted effect of over 60% in size
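Alpha7betagal+/- myoblasts (passage 13) were plated 16-24 hr, then exposed to compounds (1:260 dilution of DMSO stock) for 48 hours at 37C. After MPER lysis, β-galactosidase reporter activity was read as FDG fluorescence (ex 480/em 540) after 30 minutes.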
D3 ag: agonists of human D3 dopamine receptor | D3R DiscoveRx beta-arrestin cells, luminescence, 90 min | max activation, % | 410,000 tested, 0.58% active | AID 652048; in the data active means max activation above about 30%
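Agonist mode: compounds and dopamine controls were applied to plated cells for 90 min at 37 degrees C after an overnight attachment at 1500 cells/well. Luminescent read-out followed 30 - 60 minutes at room temperature with DiscoveRx detection reagent.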
mIDH1 inhibitor: inhibitors of human mutant IDH1 R132H | Potency, µM (titrated, usually from 76.6 µM), most hits filed as inhibitors | IDH1-R132H enzyme, NADPH consumption, diaphorase/resazurin fluorescence | O75874 | 390,000 tested, 0.093% active | AID 602179; further: nearly all actives have a fitted effect of over 65% in size
Target sequence (O75874 whole entry R132H, stated change not applied): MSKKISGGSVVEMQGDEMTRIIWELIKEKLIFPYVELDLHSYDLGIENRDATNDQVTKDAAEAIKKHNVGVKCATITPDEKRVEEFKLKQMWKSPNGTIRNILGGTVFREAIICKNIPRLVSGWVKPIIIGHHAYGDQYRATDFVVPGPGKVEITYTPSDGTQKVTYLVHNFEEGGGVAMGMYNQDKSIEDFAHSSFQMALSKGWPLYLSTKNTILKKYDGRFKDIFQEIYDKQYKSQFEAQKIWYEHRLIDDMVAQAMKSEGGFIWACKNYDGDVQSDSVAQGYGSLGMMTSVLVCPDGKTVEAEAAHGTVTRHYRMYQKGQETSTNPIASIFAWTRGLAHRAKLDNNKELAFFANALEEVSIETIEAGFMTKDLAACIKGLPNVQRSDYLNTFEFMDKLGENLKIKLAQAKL
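IDH1-R132H (0.5 ug/mL dispensed) in pH 7.5 Tris buffer was preincubated 30 min with compound, then given a substrate mix of 0.016 mM NADPH and 2 mM alpha-KG for 80 min at room temperature; remaining NADPH was read by diaphorase/resazurin fluorescence.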
B2AR arrestin: agonists driving beta-arrestin recruitment to human beta2-adrenergic receptor | AID 492947 | Potency, µM (highest dose often 46.1 µM), most hits filed as activators | beta-arrestin recruitment to beta2AR, cell-based reporter | 330,000 tested, 0.02% active; further: nearly all actives have a fitted effect of over 65% in size
DRD3 antagonist: blocks the human D3 dopamine receptor; P35462; D3R cells, DiscoveRx beta-arrestin luminescence, antagonist mode; stronger effect = lower value; max response, negative = inhibition, %; 360,000 tested, 2.5% active; AID 652054; in the data active means max response below about -50%; inconclusive means no clear call, values can overlap the other calls
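Cells expressing the human receptor were seeded at 1500 cells/well, incubated overnight at 37 degrees C in 5% CO2, then exposed to library compounds with dopamine controls for 90 minutes at 37 degrees C before luminescent detection.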
Resorufin autofl: autofluorescence interference, mutant IDH1 hit counter-screen; 750 tested, under 10 active; inhibition of signal, % at 51.2 µM; shares compounds with mIDH1 inhibitor; Resorufin detection reagent fluorescence interference, cell-free
WT IDH1 inh: selectivity of mutant IDH1 inhibitors: human wild-type IDH1; shares compounds with mIDH1 inhibitor; WT IDH1 enzyme, NADPH diaphorase/resazurin fluorescence; Potency, µM (highest dose often 115 µM), most hits filed as inhibitors; 750 tested, 9% active; AID 623995; further: nearly all actives have a fitted effect of over 55% in size
Target sequence (O75874 whole entry, looked up): as the sequence (O75874 whole entry R132H, stated change not applied) above, with H132R counted along it
mIDH1 confirm: confirmation of human mutant IDH1 inhibitors. AID 624002. shares compounds with mIDH1 inhibitor. Potency, µM (series often up to 76.6 µM), most hits filed as inhibitors. 750 tested, 83% active. IDH1 R132H enzyme, NADPH diaphorase/resazurin fluorescence; further: nearly all actives have a fitted effect of over 50% in size
Numbers stand for hits; i = inactive; ? = inconclusive; nt = no result shown; [ ] = dose if it differs, or a comment. Most compounds without a hit are left out; they make up all but 2.9% or so of the library. Unless noted, the call rests on the fitted dose curve; in most records, active means well fitted curve in the direction sought with a large enough effect; inconclusive means small, poorly fitted or top-dose-only effect, or another doubt; inactive means no such curve, though single readings can be large; an effect the other way counts as inactive or inconclusive.

SMILES | a7 integrin act | D3 ag | mIDH1 inhibitor | B2AR arrestin | DRD3 antagonist | Resorufin autofl | WT IDH1 inh | mIDH1 confirm
c1ccc(CN2CCN(Cc3cn4cccnc4n3)CC2)cc1 | i | i | i | i | i | nt | nt | nt
CSCC[C@H](NC(=O)N1CCn2c1nc1ccccc12)C(=O)NCc1ccco1 | i | i | i | i | i | nt | nt | nt
Cc1ccc(Sc2ccc(NC(=O)CCl)cc2)c(C)c1 | i | i | 52.1µM | i | i | i | ? | 44.7µM
COCC(C)n1c(SCC(=O)Nc2cccnc2Cl)nc2ccccc2c1=O (configuration not stated) | i | i | i | nt | i | nt | nt | nt
COc1ccc(S(=O)(=O)Nc2ccccn2)cc1 | i | i | i | i | i | nt | nt | nt
CCCCC(=O)OCC(=O)[C@H]1[C@H](C)C[C@H]2[C@@H]3C[C@H](F)C4=CC(=O)C=C[C@]4(C)[C@@]3(F)[C@@H](O)C[C@@]21C | nt | i | nt | nt | nt | nt | nt | nt
CC(=O)Nc1cccc(-c2ccnc3c2CC(C)(C(=O)Nc2cccc(NS(C)(=O)=O)c2)O3)c1 (configuration not stated) | nt | i | nt | nt | i | nt | nt | nt
CC(=O)N1c2ccc(Cl)cc2C2C=CCC2C1c1cccc2ccccc12 (configuration not stated) | i | i | 15µM | i | i | i | 40µM | 6.3µM
O=C1c2ccccc2-c2n[nH]c(=O)c3ccc(N4CCCCC4)c1c23 | i | i | ? | i | i | i | ? | 31.6µM
O=C(NCC1COc2ccccc2O1)c1c[nH]c2ccc(S(=O)(=O)N3CCOCC3)cc2c1=O (configuration not stated) | i | i | ? | i | i | i | i | i
CCOC(=O)C1(C)CCCCCN1C(=O)c1csnn1 (configuration not stated) | nt | i | nt | nt | i | nt | nt | nt
CCOC(=O)C1CCN(C(c2cccnc2)c2c(NC(=O)c3ccco3)sc(C)c2C)CC1 (configuration not stated) | i | i | ? | i | i | i | i | 28µM
CC(=O)OCCNc1cc(SC(C)C)c2nonc2c1[N+](=O)[O-] | i | i | i | i | i | nt | nt | nt
O=C(CCCC(=O)N(c1ccc2c(c1)OCCO2)C(C(=O)NC1CCCCC1)c1ccc(Cl)cc1)Nc1ccccn1 (configuration not stated) | i | i | ? | i | i | i | i | 12.6µM
COc1ccc(-c2c3c(nc4sc5c(=O)[nH]c(C)nc5c24)CCC3)cc1 | i | i | 21µM | i | i | i | i | 7.1µM
Cc1ccc(C(C)C)c(OCC(=O)NCC2(N3CCOCC3)CCCCC2)c1 | nt | i | i | nt | nt | nt | nt | nt
Cc1cc(C#N)c(C)c(SCc2[nH]nc3c2C(c2ccccc2)C(C#N)=C(N)O3)n1 (configuration not stated) | i | i | ? | i | i | i | ? | 35µM
CC(C)c1ccc(NC(=O)C(c2ccccc2)N2CC(=O)Nc3ccccc32)cc1 (configuration not stated) | i | i | ? | i | i | i | i | 25.1µM
COc1ccc(-c2c3c(=O)n(C)c(=O)n(C)c3c3n2-c2ccccc2NC3c2ccc(O)cc2O)cc1 (configuration not stated) | nt | i | 35.5µM | nt | nt | i | i | 8.91µM
Cc1ccc(C(=O)N2CCN(Cc3cc(=O)n4nc(-c5ccccc5)sc4n3)CC2)cc1 | nt | i | i | nt | nt | nt | nt | nt
COc1cc([C@@H]2c3cc4c(cc3[C@@H](O)[C@H]3COC(=O)[C@H]23)OCO4)cc(OC)c1O[Si](C)(C)C(C)(C)C | i | i | 28µM | i | i | i | ? | ?
CCOc1ccc(C2NC(=O)c3n[nH]c(C)c32)cc1 (configuration not stated) | i | i | i | i | i | nt | nt | nt
O=C(NC1CCCCC1)C(c1ccccc1F)N(Cc1ccco1)C(=O)Cn1nnc2ccccc21 (configuration not stated) | i | i | ? | i | i | i | i | 11µM
CCOc1ccc(NC(=O)C2CCCN(C)C2)cc1 (configuration not stated) | i | i | i | i | i | nt | nt | nt
C=CCSC1=C(C#N)C(c2ccccc2OCC)C(C#N)C(=O)N1 (configuration not stated) | i | i | ? | i | i | i | i | 45µM
SMILES | a7 integrin act | D3 ag | mIDH1 inhibitor | B2AR arrestin | DRD3 antagonist | Resorufin autofl | WT IDH1 inh | mIDH1 confirm
CC(=O)NCCc1ccc(S(=O)(=O)Nc2ccc3c(c2)OCCO3)cc1 | i | i | i | nt | i | nt | nt | nt
O=C(c1ccccc1Br)N1CCN(c2ccccc2)CC1 | i[7.66 µM] | i | i | i | i | nt | nt | nt
CCc1ccc(-c2nc(CS(=O)CC(=O)NCc3ccc4c(c3)OCO4)c(C)o2)cc1 (configuration not stated) | i | i | i | i | i | nt | nt | nt
CCN1CCN(C(=O)Cn2ncc3c4ccccc4n(Cc4ccccc4F)c3c2=O)CC1 | nt | i | i | nt | nt | nt | nt | nt
CCOC(=O)c1ccc(N2C(=O)c3n[nH]c(-c4ccco4)c3C2c2ccc(O)c(OC)c2)cc1 (configuration not stated) | nt | i | ? | nt | nt | i | i | 20µM
CCOC(=O)N1CCN(C(=O)CN(c2cc(C)ccc2OC)S(=O)(=O)c2ccc(C)cc2)CC1 | nt | i | i | nt | nt | nt | nt | nt
CCOC(=O)C1C(=O)NC(SCC(=O)OC)=C(C#N)C1c1ccccc1OCC (configuration not stated) | i[7.66 µM] | i | i | nt | i | nt | nt | nt
C=CS(=O)(=O)O | nt | i | nt | nt | nt | nt | nt | nt
COc1ccc(-c2coc3cc(OC(C)=O)ccc3c2=S)cc1 | i | i | 46µM | nt | ? | i | i | ?
Cc1ccc(C2C3CSCC=C3C(C#N)=C(N)C2(C#N)C#N)cc1 (configuration not stated) | i | i | ? | i | i | i | i | 39.8µM
Cc1ccc([C@@H]2C3COCC=C3C(C#N)=C(N)C2(C#N)C#N)o1 (some centres not stated) | i | i | ? | i | i | i | i | ?
C=C(C)Cc1c(C)c(C#N)c2nc3ccccc3n2c1N1CCCCC1 | i | i | ? | i | i | i | i | 14.1µM
Cc1ccc(NC2c3ncccc3C(=O)N2Cc2cccs2)cc1 (configuration not stated) | i | i | 52µM | i | i | i | i | i
